In article PMC4081100, “A DNA-binding-site landscape and regulatory network analysis for NAC transcription factors in Arabidopsis thaliana”:

Tests used:
Experiment in all cases: universal protein binding microarray (PBM); transcription factors of Arabidopsis thaliana; high values mean tight binding
Details in all cases: protein: recombinant; tags: GST; chain copies: 2; dsDNA, one strand shown
GST-ANAC092(1-176) = target: T1, GST-ANAC092(1-176) (Arabidopsis thaliana, UniProt Q9FKA0 1-176)
T1 sequence: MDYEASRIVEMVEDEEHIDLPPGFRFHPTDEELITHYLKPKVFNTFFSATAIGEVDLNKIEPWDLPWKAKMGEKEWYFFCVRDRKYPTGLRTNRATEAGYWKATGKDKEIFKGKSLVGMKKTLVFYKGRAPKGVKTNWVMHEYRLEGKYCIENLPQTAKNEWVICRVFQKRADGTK
Method in brief: (§1)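 GST-tagged proteins (NAC-domain, full-length or DNA-binding-domain) were induced in cells, with zinc acetate supplied for zinc-finger proteins, then purified on glutathione–Sepharose 4B. Each was tested in duplicate at 200 to 500 nM final on custom all-10-mer Agilent 4 × 180K arrays rendered double-stranded by primer extension. The binding value is the normalised enrichment score (E-score) across gapped and ungapped 8-mers.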

GST-NTL6(1-168) = GST-NTL6(1-168) (Arabidopsis thaliana, UniProt Q9SCK6 1-168)
Sequence of GST-NTL6(1-168) (Q9SCK6 1-168): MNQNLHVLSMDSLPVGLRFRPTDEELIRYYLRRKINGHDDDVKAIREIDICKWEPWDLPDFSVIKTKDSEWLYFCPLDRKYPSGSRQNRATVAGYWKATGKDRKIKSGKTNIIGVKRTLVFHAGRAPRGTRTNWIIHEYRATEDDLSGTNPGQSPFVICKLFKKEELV
Method in brief: as §1

GST-ANAC019 NAC domain = target: T2, GST-ANAC019 NAC domain (Arabidopsis thaliana, UniProt Q9C932 14-162)
T2 sequence: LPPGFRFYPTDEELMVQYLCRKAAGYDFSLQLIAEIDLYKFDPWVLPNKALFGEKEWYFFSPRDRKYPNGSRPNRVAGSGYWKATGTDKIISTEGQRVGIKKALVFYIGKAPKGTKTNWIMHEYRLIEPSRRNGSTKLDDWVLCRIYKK
Method in brief: as §1

GST-ANAC055(1-171) = target: T3, GST-ANAC055(1-171) (Arabidopsis thaliana, UniProt Q9LDY8 1-171)
T3 sequence: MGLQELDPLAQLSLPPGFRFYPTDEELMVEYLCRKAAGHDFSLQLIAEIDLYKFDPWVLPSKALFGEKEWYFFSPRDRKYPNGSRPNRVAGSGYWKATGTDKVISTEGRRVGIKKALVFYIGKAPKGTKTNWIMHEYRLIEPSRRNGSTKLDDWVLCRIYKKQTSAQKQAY
Method in brief: as §1

GST-ATAF1 NAC domain = target: T4, GST-ATAF1 NAC domain (Arabidopsis thaliana, UniProt Q39013 7-158)
T4 sequence: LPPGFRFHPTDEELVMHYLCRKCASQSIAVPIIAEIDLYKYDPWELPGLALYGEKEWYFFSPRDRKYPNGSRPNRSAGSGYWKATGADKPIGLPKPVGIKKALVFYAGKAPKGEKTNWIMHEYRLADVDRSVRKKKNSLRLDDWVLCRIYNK
Method in brief: as §1

[1] = target: T5, GST-ANAC092(1-285) full length (Arabidopsis thaliana, UniProt Q9FKA0 1-285)
T5 sequence: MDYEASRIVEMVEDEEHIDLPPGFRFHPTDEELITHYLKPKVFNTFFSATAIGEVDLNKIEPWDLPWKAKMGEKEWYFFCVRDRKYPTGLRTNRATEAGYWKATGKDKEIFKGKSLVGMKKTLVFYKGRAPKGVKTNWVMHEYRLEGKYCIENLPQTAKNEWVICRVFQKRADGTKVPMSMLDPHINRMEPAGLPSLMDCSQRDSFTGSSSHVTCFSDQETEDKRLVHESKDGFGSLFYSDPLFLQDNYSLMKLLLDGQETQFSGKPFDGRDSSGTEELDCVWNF
Method in brief: as §1

GST-NAP(1-166) = target: T6, GST-NAP(1-166) (Arabidopsis thaliana, UniProt O49255 1-166)
T6 sequence: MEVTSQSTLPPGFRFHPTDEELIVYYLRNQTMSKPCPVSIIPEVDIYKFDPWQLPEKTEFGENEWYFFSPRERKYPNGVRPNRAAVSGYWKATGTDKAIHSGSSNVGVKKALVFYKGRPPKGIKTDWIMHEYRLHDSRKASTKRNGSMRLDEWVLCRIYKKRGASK
Method in brief: as §1

GST-NST2(1-184) = target: T7, GST-NST2(1-184) (Arabidopsis thaliana, UniProt Q9M274 1-184)
T7 sequence: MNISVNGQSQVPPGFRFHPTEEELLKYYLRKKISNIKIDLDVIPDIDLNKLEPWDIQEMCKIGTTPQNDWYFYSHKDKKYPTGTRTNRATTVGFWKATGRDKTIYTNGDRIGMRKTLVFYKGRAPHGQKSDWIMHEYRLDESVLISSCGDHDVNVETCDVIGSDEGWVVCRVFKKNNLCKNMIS
Method in brief: as §1

GST-NTL8 NAC domain = target: T8, GST-NTL8 NAC domain (Arabidopsis thaliana, UniProt Q9XIN7 14-156)
T8 sequence: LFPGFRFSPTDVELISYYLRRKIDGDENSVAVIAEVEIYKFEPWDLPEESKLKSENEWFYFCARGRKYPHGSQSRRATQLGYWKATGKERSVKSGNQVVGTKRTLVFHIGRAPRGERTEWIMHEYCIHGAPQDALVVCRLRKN
Method in brief: as §1

GST-SND1(1-203) = target: T9, GST-SND1(1-203) (Arabidopsis thaliana, UniProt Q9LPI7 1-203)
T9 sequence: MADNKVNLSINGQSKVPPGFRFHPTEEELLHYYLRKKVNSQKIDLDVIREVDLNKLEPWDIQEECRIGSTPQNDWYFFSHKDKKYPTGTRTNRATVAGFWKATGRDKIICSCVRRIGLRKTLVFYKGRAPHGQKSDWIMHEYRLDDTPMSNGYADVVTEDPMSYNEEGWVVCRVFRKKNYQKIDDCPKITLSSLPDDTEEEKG
Method in brief: as §1

GST-VND3 NAC domain = target: T10, GST-VND3 NAC domain (Arabidopsis thaliana, UniProt Q9FH59 12-162)
T10 sequence: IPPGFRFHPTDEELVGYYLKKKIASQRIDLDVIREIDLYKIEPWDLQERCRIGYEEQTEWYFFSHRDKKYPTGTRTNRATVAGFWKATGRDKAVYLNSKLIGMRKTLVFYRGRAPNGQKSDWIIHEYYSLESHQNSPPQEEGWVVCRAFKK
Method in brief: as §1

GST-VND7 NAC domain = target: T11, GST-VND7 NAC domain (Arabidopsis thaliana, UniProt Q9C8W9 9-158)
T11 sequence: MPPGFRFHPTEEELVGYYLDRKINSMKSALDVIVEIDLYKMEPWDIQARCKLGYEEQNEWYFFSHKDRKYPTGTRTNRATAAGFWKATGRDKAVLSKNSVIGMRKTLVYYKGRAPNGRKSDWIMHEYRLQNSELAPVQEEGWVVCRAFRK
Method in brief: as §1

| Sequence | binding signal (GST-ANAC092(1-176)) | binding signal (GST-NTL6(1-168)) | binding signal (GST-ANAC019 NAC domain) | binding signal (GST-ANAC055(1-171)) | binding signal (GST-ATAF1 NAC domain) | binding signal [1] | binding signal (GST-NAP(1-166)) | binding signal (GST-NST2(1-184)) | binding signal (GST-NTL8 NAC domain) | binding signal (GST-SND1(1-203)) | binding signal (GST-VND3 NAC domain) | binding signal (GST-VND7 NAC domain) |
| --- | --- | --- | --- | --- | --- | --- | --- | --- | --- | --- | --- | --- |
| GTACGCTA | 0.428 E-score | 0.0905 E-score | 0.124 E-score | 0.165 E-score | 0.238 E-score | 0.449 E-score | 0.219 E-score | 0.288 E-score | 0.129 E-score | 0.447 E-score | 0.15 E-score | 0.233 E-score |
| CTACGTAA | 0.329 E-score | 0.0836 E-score | 0.352 E-score | 0.295 E-score | 0.316 E-score | 0.378 E-score | 0.312 E-score | 0.0582 E-score | 0.105 E-score | 0.402 E-score | 0.378 E-score | 0.345 E-score |
| GCGTAAAA | 0.261 E-score | 0.0562 E-score | 0.15 E-score | 0.087 E-score | 0.185 E-score | 0.247 E-score | 0.0952 E-score | 0.239 E-score | 0.107 E-score | 0.407 E-score | 0.197 E-score | 0.174 E-score |
| CAAGTAAC | 0.352 E-score | 0.316 E-score | 0.134 E-score | 0.203 E-score | 0.0948 E-score | 0.408 E-score | 0.0502 E-score | 0.298 E-score | 0.185 E-score | 0.301 E-score | 0.209 E-score | 0.0947 E-score |
| GGAAGCAA | 0.318 E-score | 0.36 E-score | 0.117 E-score | 0.136 E-score | 0.137 E-score | 0.405 E-score | 0.0755 E-score | 0.242 E-score | 0.269 E-score | 0.385 E-score | 0.118 E-score | 0.0735 E-score |
| ATTCCTTA | 0.103 E-score | 0.486 E-score | 0.0942 E-score | 0.114 E-score | 0.126 E-score | 0.115 E-score |  | 0.224 E-score | 0.237 E-score | 0.306 E-score | 0.0907 E-score | 0.064 E-score |
| CACGTAAG | 0.449 E-score | 0.068 E-score | 0.463 E-score | 0.441 E-score | 0.349 E-score | 0.446 E-score | 0.419 E-score | 0.201 E-score | 0.17 E-score | 0.0778 E-score | 0.447 E-score | 0.447 E-score |
| CTTACTTC | 0.272 E-score | 0.413 E-score | 0.227 E-score | 0.191 E-score | 0.209 E-score | 0.325 E-score |  | 0.267 E-score | 0.4 E-score | 0.387 E-score | 0.209 E-score | 0.23 E-score |
| AAGCAATC | 0.384 E-score | 0.324 E-score | 0.21 E-score | 0.0736 E-score | 0.108 E-score | 0.417 E-score |  | 0.327 E-score | 0.264 E-score | 0.466 E-score | 0.152 E-score | 0.289 E-score |
| GTTGAGTA | 0.305 E-score | 0.152 E-score | 0.0635 E-score | 0.0864 E-score | 0.139 E-score | 0.386 E-score |  | 0.279 E-score |  | 0.419 E-score | 0.0828 E-score | 0.108 E-score |
| ACGTAACA | 0.438 E-score | 0.133 E-score | 0.389 E-score | 0.413 E-score | 0.365 E-score | 0.426 E-score | 0.417 E-score | 0.345 E-score | 0.205 E-score | 0.409 E-score | 0.41 E-score | 0.419 E-score |
| AAGTTACC | 0.365 E-score | 0.308 E-score | 0.155 E-score | 0.0803 E-score | 0.142 E-score | 0.417 E-score | 0.114 E-score | 0.288 E-score | 0.376 E-score | 0.37 E-score | 0.146 E-score | 0.0773 E-score |
| CTAAGTAA | 0.2 E-score | 0.49 E-score | 0.0529 E-score | 0.0945 E-score | 0.107 E-score | 0.3 E-score | 0.188 E-score | 0.225 E-score | 0.216 E-score | 0.394 E-score | 0.238 E-score | 0.209 E-score |
| CACGGCAA | 0.457 E-score | 0.0683 E-score | 0.471 E-score | 0.44 E-score | 0.364 E-score | 0.456 E-score | 0.36 E-score | 0.256 E-score | 0.0895 E-score | 0.123 E-score | 0.456 E-score | 0.444 E-score |
